From PubChem BioAssay AID1159580 (chemical genetic matrix, 2015)
The campaign covered roughly 5,500 compounds. About 2,000 (36%) were called active. About 18% were inconclusive and are not listed. Rule as the data show it: active = normalized growth mostly below about 0.91 (no sharp cut-off); inconclusive = no clear call, values can overlap the other calls; inactive = mostly above about 0.92. This is one part of the list.

Experiment: chemical genetic growth profiling, strain panel (AID 1159580);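 also: tested at 20 µM; growth read once vehicle control cultures reached saturation at 30 °C; 1 = growth at the plate median or of vehicle wells; lower values mean less growth of the strain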
Settings: S. cerevisiae deletion strains, growth OD
[1] = locus YAR019C, strain CDC15, active compounds read low
[2] = locus YBL105C, strain PKC1, active compounds read low
[3] = locus YBR135W, strain CKS1, active compounds read low
[4] = locus YBR136W, strain MEC1, active compounds read low
[5] = locus YBR160W, strain CDC28, active compounds read low
[6] = locus YDL017W, strain CDC7, active compounds read low
[7] = locus YDL028C, strain MPS1, active compounds read low
[8] = locus YDL101C, strain DUN1, active compounds read low
[9] = locus YDL108W, strain KIN28, active compounds read low
[10] = locus YDL132W, strain cdc53, active compounds read low
[11] = locus YDL214C, strain PRR2, active compounds read low
[12] = locus YDR052C, strain DBF4, active compounds read low
[13] = locus YDR054C, strain cdc34, active compounds read low
[14] = locus YDR226W, strain ADK1, active compounds read low
[15] = locus YDR477W, strain SNF1, active compounds read low
[16] = locus YER123W, strain YCK3, active compounds read low
[17] = locus YER133W, strain GLC7, active compounds read low
[18] = locus YFL009W, strain cdc4, active compounds read low
[19] = locus YFL029C, strain CAK1, active compounds read low
[20] = locus YFR003C, strain YPI1, active compounds read low
[21] = locus YFR019W, strain FAB1, active compounds read low
[22] = locus YFR028C, strain CDC14, active compounds read low
[23] = locus YGR040W, strain KSS1, active compounds read low
[24] = locus YGR052W, strain FMP48, active compounds read low
[25] = locus YGR092W, strain DBF2, active compounds read low
[26] = locus YHR030C, strain SLT2, active compounds read low
[27] = locus YHR079C, strain IRE1, active compounds read low
[28] = locus YHR082C, strain KSP1, active compounds read low
[29] = locus YHR205W, strain SCH9, active compounds read low
[30] = locus YIL147C, strain SLN1, active compounds read low
[31] = locus YJL095W, strain BCK1, active compounds read low
[32] = locus YJL128C, strain PBS2, active compounds read low
[33] = locus YJL157C, strain FAR1, active compounds read low
[34] = locus YJR016C, strain ILV3, active compounds read low
[35] = locus YJR066W, strain TOR1 (second series), active compounds read low
[36] = locus YJR066W, strain TOR1, active compounds read low
[37] = locus YKL048C, strain ELM1, active compounds read low
[38] = locus YKL067W, strain YNK1, active compounds read low
[39] = locus YKL101W, strain HSL1, active compounds read low
[40] = locus YKL193C, strain SDS22, active compounds read low
[41] = locus YKL203C, strain TOR2, active compounds read low
[42] = locus YLR113W, strain HOG1, active compounds read low
[43] = locus YLR133W, strain CKI1, active compounds read low
[44] = locus YLR403W, strain SFP1, active compounds read low
[45] = locus YML070W, strain DAK1, active compounds read low
[46] = locus YMR001C, strain CDC5, active compounds read low
[47] = locus YMR205C, strain PFK2 (second series), active compounds read low
[48] = locus YMR277W, strain FCP1, active compounds read low
[49] = locus YNL006W, strain LST8, active compounds read low
[50] = locus YNL020C, strain ARK1, active compounds read low
[51] = locus YNL161W, strain CBK1, active compounds read low
[52] = locus YNL183C, strain NPR1, active compounds read low
[53] = locus YNL207W, strain RIO2, active compounds read low
[54] = locus YNL222W, strain SSU72, active compounds read low
[55] = locus YNL307C, strain MCK1 (second series), active compounds read low
[56] = locus YOL078W, strain AVO1, active compounds read low
[57] = locus YOL136C, strain PFK27, active compounds read low
[58] = locus YOR061W, strain CKA2, active compounds read low
[59] = locus YOR119C, strain RIO1, active compounds read low
[60] = locus YOR231W, strain MKK1, active compounds read low
[61] = locus YOR329C, strain SCD5, active compounds read low
[62] = locus YPL031C, strain PHO85, active compounds read low
[63] = locus YPL153C, strain RAD53, active compounds read low
[64] = locus YPL204W, strain HRR25, active compounds read low
[65] = locus YPL209C, strain IPL1, active compounds read low
[66] = locus YPL256C, strain CLN2, active compounds read low
[67] = locus YPR025C, strain CCL1, active compounds read low
[68] = locus YPR106W, strain ISR1, active compounds read low
[69] = locus YPR111W, strain DBF20, active compounds read low
[70] = strain NNK1, active compounds read low
[71] = strain TSCII, active compounds read low

Measured: normalized growth

O=S(=O)(Nc1ccccc1Oc1ccccc1)c1ccc(-c2ccno2)s1
active: [42] 0.769
inactive: [1] 0.974 | [2] 0.961 | [3] 0.966 | [4] 0.968 | [5] 0.961 | [6] 0.969 | [7] 0.965 | [8] 0.968 | [9] 0.972 | [10] 0.964 | [11] 0.916 | [12] 0.978 | [13] 0.965 | [14] 0.968 | [15] 0.943 | [16] 0.911 | [17] 0.964 | [18] 0.96 | [19] 0.96 | [20] 0.969 | [21] 0.97 | [22] 0.963 | [23] 0.929 | [24] 0.976 | [25] 0.916 | [26] 0.961 | [27] 0.954 | [28] 0.98 | [29] 0.933 | [30] 0.969 | [31] 0.962 | [32] 0.953 | [33] 0.924 | [34] 0.964 | [35] 0.919 | [36] 1 | [37] 0.932 | [38] 0.941 | [39] 0.893 | [40] 0.962 | [41] 0.982 | [43] 0.914 | [44] 0.891 | [45] 0.906 | [46] 0.968 | [47] 0.948 | [48] 0.965 | [49] 0.973 | [50] 0.924 | [51] 0.968 | [52] 0.954 | [53] 0.966 | [54] 0.961 | [55] 0.932 | [56] 0.963 | [57] 0.908 | [58] 0.921 | [59] 0.995 | [60] 0.888 | [61] 0.968 | [62] 0.944 | [63] 0.93 | [64] 0.927 | [65] 0.965 | [66] 0.873 | [67] 0.971 | [68] 0.946 | [69] 0.929 | [70] 0.948 | [71] 0.967

Cc1ccc(-n2cccc2)c(NS(=O)(=O)c2ccc(-c3ccno3)s2)c1
inactive: [1] 0.94 | [2] 0.947 | [3] 0.944 | [4] 0.953 | [5] 0.938 | [6] 0.957 | [7] 0.933 | [8] 0.958 | [9] 0.937 | [10] 0.943 | [11] 0.899 | [12] 0.962 | [13] 0.941 | [14] 0.929 | [15] 0.894 | [16] 0.868 | [17] 0.902 | [18] 0.93 | [19] 0.936 | [20] 0.957 | [21] 0.976 | [22] 0.94 | [23] 0.914 | [24] 0.898 | [25] 0.76 | [27] 0.847 | [28] 0.888 | [29] 0.862 | [30] 0.941 | [31] 0.816 | [32] 0.891 | [33] 0.921 | [34] 0.941 | [35] 0.889 | [36] 0.816 | [37] 0.924 | [38] 0.885 | [39] 0.894 | [40] 0.941 | [41] 0.979 | [43] 0.923 | [44] 0.915 | [45] 0.905 | [46] 0.947 | [47] 0.918 | [48] 0.93 | [49] 0.965 | [50] 0.939 | [51] 0.953 | [52] 0.9 | [53] 0.939 | [54] 0.943 | [55] 0.9 | [56] 0.941 | [57] 0.906 | [58] 0.906 | [59] 0.923 | [60] 0.833 | [61] 0.952 | [62] 0.896 | [63] 0.872 | [64] 0.883 | [65] 0.953 | [67] 0.95 | [68] 0.932 | [69] 0.926 | [70] 0.938 | [71] 0.942
active: [26] 0.667 | [42] 0.774 | [66] 0.791
